Reference: PubChem BioAssay (Tox21)
Inconclusive results are not listed. Active and inactive are the calls of the source. Unless noted, calls come from the whole dose curve; as a rule, active = well fitted curve in the direction sought with a large enough effect in the repeat runs; inconclusive = weak or mixed curves; inactive = no such curve, though single readings can be large; an effect the other way counts as inactive or inconclusive.

Assays:
[1] = qHTS assay for small molecule agonists of the p53 signaling pathway (AID 651631; calls by dose curve; note: nearly all actives have a fitted effect of over 15% in size)
In short: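 HCT-116 cells carrying a beta-lactamase reporter under p53 response elements were dosed with compound for 16 h at 37 °C. LiveBLAzer B/G FRET substrate was then added for 2 h at room temperature, and fluorescence intensity was read to detect pathway agonism.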

[2] = qHTS assay for small molecules that induce genotoxicity in human embryonic kidney cells expressing luciferase-tagged ATAD5 (AID 651632); note: nearly all actives have a fitted effect of over 15% in size; note: potency is the fitted concentration of half-maximal effect
In short: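 Reporter cells (HEK293T) express luciferase-tagged ATAD5, a protein that accumulates after DNA damage. Treat 16 hr at 37C/5% CO2, add Amplite, wait 30 min at RT, and read luminescence.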

[3] = qHTS assay for small molecule agonists of the p53 signaling pathway - cell viability (AID 651633; calls by dose curve;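 note: p53RE-bla HCT reporter cells with a stable beta-lactamase p53 reporter; series mostly up to about 83 µM; nearly all actives have a fitted effect of over 30% in size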)
In short: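 Viability counter-read: CellTiter-Glo luminescence (30 min, room temperature) in the same p53RE-bla plates. These plates had been exposed to compounds for 16 h at 37 C.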

[4] = qHTS assay for small molecules that induce genotoxicity in human embryonic kidney cells expressing luciferase-tagged ATAD5 - cell viability (AID 651634; calls by dose curve; note: nearly all actives have a fitted effect of over 25% in size)
In short: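 Seeding of 2,000 HEK293T ATAD5-luciferase cells per well preceded pin-tool compound transfer. Plates sat 15.5 hr at 37C under 5% CO2, then fluorescence was read after 30 min with CellTiter-Fluor.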

[5] = qHTS assay for small molecule disruptors of the mitochondrial membrane potential (AID 720635)
In short: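 Mitochondrial membrane potential tracked with Mito-MPS dye, red aggregates (ex 540/em 590 nm) against green monomers (ex 490/em 535 nm). Compound treatment 1 hr at 37C, dye 30 min in HepG2.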

[6] = qHTS assay to test for compound auto fluorescence at 590 nm (red) in HepG2 cells (AID 720674)
In short: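 We screened compounds on adherent HepG2 cells, incubating them for an hour at 37 C in 5% CO2 before reading emission at 590 nm under 540 nm excitation; values reflect equivalence to Rose Bengal sodium fluorescence.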

[7] = qHTS assay to test for compound auto fluorescence at 535 nm (green) in HepG2 cells (AID 720675)
[8] = qHTS assay to test for compound auto fluorescence at 460 nm (blue) in HEK293 cells (AID 720678)
In short: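 HEK293 cells (2,000 per well, medium with 10% dialyzed FBS) attached for 4-5 hr at 37C, then received compound and stood overnight at 37C, 5% CO2. Blue fluorescence was read at Ex/Em 405/460 nm and expressed relative to triamterene.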

[9] = qHTS assay to test for compound auto fluorescence at 590 nm (red) in HEK293 cells (AID 720679)
In short: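 HEK293 cells (2,000/well, medium with 10% dialyzed FBS) attached for 4-5 hr at 37C, received 23 nL compound and were incubated overnight at 37C, 5% CO2. Red fluorescence was then read at 540/590nm Ex/Em, referenced to Rose Bengal sodium.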

[10] = qHTS assay for small molecule disruptors of the mitochondrial membrane potential - cell viability (AID 720634; calls by dose curve;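 note: human HepG2 liver cancer cells; series mostly up to about 83 µM; nearly all actives have a fitted effect of over 20% in size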)
In short: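 Measuring cytotoxicity alongside mitochondrial potential, the screen quantified ATP by luminescence in HepG2 cells after 1 hr compound incubation and a 30 min room-temperature CellTiter-Glo step.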
% is set by controls: 0 for no effect and ±100 for the full control effect.

CC(C)C(O)C(C)(C)CO (configuration not stated)
inactive: Potency [1] | Potency [2] | Potency [3] | Potency [4] | Potency [5] | outcome [6] | outcome [7] | Potency [8] | outcome [9]

O=CNNC=O
inactive: Potency [1] | Potency [2] | Potency [3] | Potency [4] | outcome [10] | outcome [6] | outcome [7] | Potency [8] | outcome [9]

CC(C)CC(O)CC(C)C
inactive: Potency [1] | Potency [2] | Potency [3] | Potency [4] | outcome [6] | outcome [7] | Potency [8] | outcome [9]

CCNc1nc(N)nc(Cl)n1
inactive: Potency [1] | Potency [2] | Potency [3] | Potency [4] | outcome [10] | outcome [6] | outcome [7] | Potency [8] | outcome [9]

O=C(O)CCCc1c[nH]c2ccccc12
inactive: Potency [1] | Potency [2] | Potency [3] | Potency [4] | outcome [10] | outcome [6] | outcome [7] | Potency [8] | outcome [9]

O=C(C(=O)c1ccco1)c1ccco1
inactive: Potency [1] | Potency [2] | Potency [3] | Potency [4] | outcome [10] | outcome [6] | outcome [7] | Potency [8] | outcome [9]

CC(C)C(=O)OCCOc1ccccc1
inactive: Potency [1] | Potency [2] | Potency [3] | outcome [10] | Potency [5] | outcome [6] | outcome [7] | Potency [8]

CNCc1ccc(NC(=O)c2c[nH]c3c2C(=O)CCC3)cc1
inactive: Potency [1] | Potency [2] | Potency [3] | Potency [4] | outcome [6] | outcome [7] | Potency [8] | outcome [9]

COc1ccc(C2C(=O)c3ccccc3C2=O)cc1
inactive: Potency [1] | Potency [2] | Potency [3] | Potency [4] | Potency [5] | outcome [6] | outcome [7] | Potency [8] | outcome [9]

[Cl][Nd]([Cl])[Cl]
inactive: Potency [1] | Potency [2] | Potency [3] | Potency [4] | outcome [10] | outcome [6] | outcome [7] | Potency [8] | outcome [9]

O=C(Oc1ccccc1)c1ccc2ccccc2c1O
active: Potency [2] 9.69 µM
inactive: Potency [1] | Potency [3] | Potency [4] | outcome [6] | outcome [7] | Potency [8] | outcome [9]

CCC(CO)(CO)CO
inactive: Potency [1] | Potency [2] | Potency [3] | Potency [4] | outcome [6] | outcome [7] | Potency [8]

CC1=C2[C@@H]([C@H](C)CC[C@H]2/C=C(\C)C(=O)O)[C@H](O)C1
inactive: Potency [1] | Potency [2] | Potency [3] | Potency [4] | Potency [5] | outcome [6] | outcome [7] | Potency [8] | outcome [9]

COC(CC(C)CCCC(C)(C)O)OC (configuration not stated)
inactive: Potency [1] | Potency [2] | Potency [3] | Potency [4] | Potency [5] | outcome [6] | outcome [7] | Potency [8] | outcome [9]

CCCCCCCCCCCCCCN(C)C
inactive: Potency [1] | Potency [2] | Potency [3] | Potency [4] | Potency [5] | fluorescence, relative to Rose Bengal [6] 0.132% [at 18.6 µM] | fluorescence, % of fluorescein control [7] 0.0291% [at 18.6 µM] | fluorescence, % of triamterene [8] -0.142% [at 18.6 µM] | fluorescence, % of fluorescent control [9] 0.0361% [at 18.6 µM]

N[C@@H](Cc1cc(I)c(O)c(I)c1)C(=O)O
inactive: Potency [1] | Potency [2] | Potency [3] | Potency [4] | outcome [6] | outcome [7] | Potency [8]

O=C(O)CCS
inactive: Potency [1] | Potency [2] | Potency [3] | Potency [4] | outcome [6] | outcome [7] | Potency [8] | outcome [9]

CCSC(=O)N(CC)CC
inactive: Potency [1] | Potency [2] | Potency [3] | Potency [4] | outcome [6] | outcome [7] | Potency [8]

CC(=O)N[C@@H](Cc1ccc(O)cc1)C(=O)O
inactive: Potency [1] | Potency [2] | Potency [3] | Potency [4] | Potency [5] | outcome [6] | outcome [7] | Potency [8]

CC(C)(O)c1coc(S(=O)(=O)NC(=O)Nc2c3c(cc4c2CCC4)CCC3)c1
inactive: Potency [1] | Potency [2] | Potency [3] | Potency [4] | Potency [5] | outcome [6] | outcome [7] | Potency [8] | outcome [9]

C=CC(=O)NC(C)C
inactive: Potency [1] | Potency [2] | Potency [3] | Potency [4] | Potency [5] | outcome [6] | outcome [7] | Potency [8] | outcome [9]

O=C(O)c1cccc(Oc2ccccc2)c1
inactive: Potency [1] | Potency [2] | Potency [3] | Potency [4] | Potency [5] | outcome [6] | outcome [7] | Potency [8] | outcome [9]

CC(C)(O)CCc1ccccc1
inactive: Potency [1] | Potency [2] | Potency [3] | outcome [10] | Potency [5] | outcome [6] | outcome [7] | Potency [8]

C1=CCC2CC=CC2C1 (configuration not stated)
inactive: Potency [1] | Potency [2] | Potency [3] | Potency [4] | outcome [6] | outcome [7] | Potency [8] | outcome [9]

CCCCOC(=O)CCCCC(=O)OCCCC
inactive: Potency [2] | Potency [3] | Potency [4] | outcome [10] | Potency [5] | outcome [6] | outcome [7] | Potency [8]

CCCCC[C@H](O)/C=C/[C@H]1[C@H](O)CC(=O)[C@@H]1C/C=C\CCCC(=O)O
inactive: Potency [2] | Potency [3] | Potency [4] | outcome [10] | Potency [5] | outcome [6] | outcome [7] | Potency [8] | outcome [9]

BrC(Br)C(Br)Br
inactive: Potency [1] | Potency [3] | outcome [10] | Potency [5] | outcome [6] | outcome [7] | Potency [8] | outcome [9]
